Measured values taken from PubChem BioAssay AID652017 (The Scripps Research Institute Molecular Screening Center, 2013).
Hit rate of the full screen: of about 370,000 compounds, about 3,800 (1%) were called active. No stated cut-off is given here; in the data, active means activation above about 7.8%; inactive means the rest. The entries come from a sample that favours actives as a whole.

Assay: SMARCA2 (BRM) function activators, primary screen, cell-based, luminescence, high throughput (AID 652017);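 further: 0% = vehicle wells and 100% = reference activator wells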
Conditions: MG213 cells, MMTV-luciferase reporter, dexamethasone, overnight; at 9.1 µM; stronger effect = higher value

| Structure (SMILES) | activation |
| --- | --- |
| Cc1cccc(C2C3=C(CCCC3=O)N=C3c4ccccc4C(=O)C32)c1 (stereo not drawn) | 1.45% (inactive) |
| COc1ccc(N2CCN(CCNS(=O)(=O)c3ccc([N+](=O)[O-])cc3)CC2)cc1 | -3.04% (inactive) |
| COc1ccc(-c2cc(-c3nnc(SCC(=O)Nc4cccc5ccccc45)n3N)[nH]n2)cc1 | -3.63% (inactive) |
| CC(C)(COC(=O)Nc1ccccc1)COC(=O)Nc1ccccc1 | -1.85% (inactive) |
| COc1ccccc1N(CC(=O)Nc1ccc(C(F)(F)F)cc1)S(C)(=O)=O | -1.17% (inactive) |
| N#Cc1cccc(NC(=O)COC(=O)c2ccccc2C(=O)c2ccc(Cl)c([N+](=O)[O-])c2)c1 | 6.3% (inactive) |
| Cc1ccc(CSc2nnc(SCC(=O)NN=Cc3cc(Br)ccc3F)s2)cc1 | -6.75% (inactive) |
| COc1ccccc1C(=O)NCCC(=O)NC1=NCCS1 | -1.3% (inactive) |
| COc1cccc(N(C)C(=O)[C@@H](C)[C@@H](O)c2ccc3ccccc3c2)c1 | -2.05% (inactive) |
| CN(C)CCNC(=O)c1ccc(Cl)c2cc3ccccc3nc12 | 56.5% (active) |
| O=C(N1CCOCC1)N1CC[C@H]2[C@H](CCCN2Cc2ccc(F)cc2)C1 | -1.37% (inactive) |
| CC(C)CNc1cccc2c1S(=O)(=O)N(Cc1cn(Cc3ccc(Cl)cc3)nn1)Cc1ccccc1O2 | 0.35% (inactive) |
| COc1ccc(Sc2ccc(NC(=O)c3cccc(Cl)c3)cc2C#N)cc1 | -0.62% (inactive) |
| CCN1CCC(=NNC(=O)c2ccc(C)c([N+](=O)[O-])c2)CC1 | -0.87% (inactive) |
| Cc1cc(=O)[nH]c(N/N=C/c2ccc3c(c2)OCCO3)n1 | 8.3% (active) |
| CN1[C@H](Cc2ccccc2)COc2cccc(N3CCSCC3)c2S1(=O)=O | 0.97% (inactive) |
| Cc1ccc(C(=O)OC2=CC(=O)CC(C)(C)C2)cc1 | 2.66% (inactive) |
| Cc1cc(C)c2nc3nc(C)cc(C)c3c(N)c2c1 | 22.7% (active) |
| Cc1ccc(-n2c(COc3ccccc3)nnc2SCC(=O)Nc2ccc3c(c2)OCCO3)cc1 | -5.34% (inactive) |
| CC(=O)Nc1ccc(S(=O)(=O)N2CCN(c3ccc([N+](=O)[O-])c(NCCN4CCOCC4)c3)CC2)cc1 | -2.48% (inactive) |
| Cc1ccc(NC(=O)Cc2cccc(F)c2)c(S(=O)(=O)N2CCOCC2)c1 | -4.77% (inactive) |
| CCC(C)c1ccc(NC(=S)N2CCCC2)cc1 (stereo not drawn) | -0.97% (inactive) |
| C=CCN(C(=O)[C@@H](CCCC)[C@@H](O)c1ccc(Cl)cc1)c1ccccc1 | -3.35% (inactive) |
| CCc1ccc(NC2Nc3cc(C)nn3S2)cc1 (stereo not drawn) | 8.13% (active) |

| Structure (SMILES) | activation |
| --- | --- |
| COc1ccc(CSc2nnc(-c3cccc(C)c3)n2C)cc1 | -2.04% (inactive) |
| Cc1ccc(NC(=O)C(=O)NCc2ccc(/C=N/NC(=O)c3c(C)nc4cc(C)ccn34)o2)cc1 | -0.59% (inactive) |
| CCc1ccccc1NC(=O)CSc1nnc(-c2cccs2)o1 | 5.4% (inactive) |
| Cc1ccc(Nc2cc(C)nc3c(C)ccc([N+](=O)[O-])c23)cc1 | -1.39% (inactive) |
| O=C(NC1CCCCN(Cc2cccc(C(F)(F)F)c2)C1=O)c1ccccc1I (stereo not drawn) | -2.23% (inactive) |
| CCCCNC(=O)C1CCC(CNS(=O)(=O)c2ccc(NC(C)=O)cc2)CC1 (stereo not drawn) | 12.9% (active) |
| CCOc1ccc(-n2c(SCC(=O)Nc3cc(C)c(NC(=O)c4ccccc4)cc3OC)nnc2-c2cccc(Cl)c2)cc1 | -5.83% (inactive) |
| Cc1ccc(-c2nc3ccc(Br)cn3c2Cc2ccccc2C(F)(F)F)cc1 | 8.44% (active) |
| CSc1ccc(C=Nn2c(-c3ccc(F)cc3)n[nH]c2=S)cc1 | -5.15% (inactive) |
| COC(=O)C[C@@H]1CC[C@H]2[C@@H](COc3ccc(NS(=O)(=O)CC(F)(F)F)cc3C(=O)N2C)O1 | -3.47% (inactive) |
| CC1(C(=O)NS(=O)(=O)C2CC2)CCCN(C(=O)CSc2ccccc2)C1 (stereo not drawn) | 10.6% (active) |
| COc1cc(NC(=S)NCc2ccco2)c(OC)cc1Cl | 0.64% (inactive) |
| CCOC(=O)CNc1nc2ccccc2n2c(C)nnc12 | -1.96% (inactive) |
| COC(=O)C1=CN(Cc2ccc(OC)c(OC)c2)C=C(C(=O)OC)C1c1cccs1 | -1.26% (inactive) |
| COC[C@@H]1CCCN1c1ccc2c(c1)O[C@H](C)CCN(C1CC1)S2(=O)=O | -0.54% (inactive) |
| COc1ccc(-c2cc(-c3nnc(SCc4ccc([N+](=O)[O-])cc4)n3N)[nH]n2)cc1 | -5.07% (inactive) |
| CC1CN(Cc2ccco2)C(=S)N(c2ccccc2)C1=O (stereo not drawn) | -1.86% (inactive) |
| Cc1noc(C)c1NC(=O)Nc1cccc2c1O[C@H](CN(C)S(=O)(=O)c1c(C)noc1C)[C@@H](C)CN([C@H](C)CO)C2=O | 2.13% (inactive) |
| O=C(NCC1CCCO1)c1cc2c(s1)CCCC2 (stereo not drawn) | 10.9% (active) |
| COc1ccc(-n2c(SCC(=O)Nc3ccc(C)c(Cl)c3)nc3ccccc3c2=O)cc1 | -5.45% (inactive) |
| C=C(C)C#CC(Cc1ccccc1)N(CC1CC1)/C(N)=N/C(=O)OCc1ccccc1 (stereo not drawn) | -1.63% (inactive) |
| CCCCCCOC(=O)NCC(O)c1ccccc1 (stereo not drawn) | 11.2% (active) |
| Cc1ccccc1NC(=O)C1CCN(c2ncccn2)CC1 | -1.72% (inactive) |
| Cc1ccc(NC(=S)NNC(=O)CSc2nnc(SCc3ccccc3Cl)s2)cc1 | -6.06% (inactive) |

| Structure (SMILES) | activation |
| --- | --- |
| COC(=O)[C@]12C[C@H](CC(=O)N3CCOCC3)C(=O)N(Cc3ccc(Cl)cc3Cl)C1=C[C@H](C(C)C)O[C@@H]2C1CC1 | -2.82% (inactive) |
| COc1ccc(-c2cc(NC=O)c3ncc(-c4cccc(C(=O)N(C)C)c4)n3c2)c(OC)c1 | -4.41% (inactive) |
| Cc1ccc(C(=O)N(Cc2ccccn2)CC2CCCO2)cc1 (stereo not drawn) | -2.73% (inactive) |
| Cn1c(=O)c(C(=O)Nc2ncccn2)c(O)c2ccccc21 | 2.91% (inactive) |
| CC1CCN(CC(=O)c2c[nH]c3ccccc23)CC1 | 4.35% (inactive) |
| CSc1ncc(C(=O)NCCCc2ccccc2)c(C)n1 | -0.15% (inactive) |
| O=C(COc1cc(Cl)c(Cl)cc1Cl)NC(=O)NC1CCCC1 | -2.73% (inactive) |
| CN(C)CCNC(=O)c1cccc(-c2cnc3c(NC=O)cc(-c4cccc(C(F)(F)F)c4)cn23)c1 | 21.3% (active) |
| Cc1ccc(NC(=O)c2cc(C)nn2-c2ccccc2)c(C)c1 | -4.44% (inactive) |
| Cc1cccc(CSc2ccc(-c3cccs3)nn2)c1 | 9.78% (active) |
| O=C(C1CCCN1S(=O)(=O)c1ccccc1)N1CCc2ccccc2C1 (stereo not drawn) | -4.12% (inactive) |
| O=C(CSc1c2c(nc3ccc(Cl)cc13)CCCC2)NCc1ccco1 | 3.79% (inactive) |
| CCCOc1ccc(Oc2c(Cl)cnn(Cc3cccc4ccccc34)c2=O)cc1 | -0.93% (inactive) |
| CCOc1cccc2c1OC1(CCCCC1)N1N=C(c3cccnc3)CC21 (stereo not drawn) | 8% (active) |
| O=C(COC(=O)C1CC2C=CC1C2)Nc1ccccc1 (stereo not drawn) | -3.49% (inactive) |
| O=C(CCCCCN1C(=O)C2C3C=CC(C3)C2C1=O)Nc1ccccc1 (stereo not drawn) | -2.37% (inactive) |
| CN(C)C(=O)c1cccc(-c2cnc3c(NC=O)cc(-c4ccc(C(=O)N5CCOCC5)cc4)cn23)c1 | 3.31% (inactive) |
| O=C(CN1CCCc2ccccc21)NCc1ccc(F)cc1 | 4.7% (inactive) |
| CCc1c(C)c2ccc(OC3CCCCC3=O)cc2oc1=O (stereo not drawn) | 13.8% (active) |
| COc1ccc(/C(N)=N/OC(=O)Oc2ccccc2)cc1 | 8.42% (active) |
| COC(=O)C1=C(C)N(Cc2ccc(F)cc2)C(=S)NC1c1cccc(Cl)c1 (stereo not drawn) | -3.14% (inactive) |
| CC(C)(C)N1CC(c2nc3ccccc3n2Cc2ccc(F)cc2)CC1=O (stereo not drawn) | 4.59% (inactive) |
| Cc1cc(O)c(NC(=O)c2ccc(C)c([N+](=O)[O-])c2)cc1C | 9.28% (active) |
| CSc1ccc(CNCCN2CCOCC2)cc1 | -0.08% (inactive) |

| Structure (SMILES) | activation |
| --- | --- |
| CC(=O)Nc1cc(-c2ccc(N3CCN(C)CC3)cc2)cn2c(-c3ccc(F)cc3)cnc12 | 12.3% (active) |
| COc1cc(OC)cc(-c2cc3ccc(F)cc3cn2)c1 | 7.74% (inactive) |
| CCS(=O)(=O)Nc1cc(C(=O)OC)ccc1C(=O)OC | -0.18% (inactive) |
| COc1ccc(COCC(O)CN2CCC(C(N)=O)CC2)cc1 (stereo not drawn) | -2.59% (inactive) |
| O=C(Cc1ccc([N+](=O)[O-])cc1)NCCc1ccc2c(c1)OCO2 | 4.55% (inactive) |
| CCOC(=O)CCCNC(=O)COC(=O)c1cc(Br)c(Br)s1 | -1.12% (inactive) |
| NC1=NN(c2cccc(C(=O)O)c2)C(=O)C1 | -1.73% (inactive) |
| COc1ccc(NC(=O)c2sccc2SCC#N)cc1 | 8.69% (active) |
| Cc1ccc(S(=O)(=O)c2c[nH]c3ccc(C)cc3c2=O)cc1 | -1.93% (inactive) |
| COC(=O)[C@]12C[C@H](CC(=O)N3CCN(C(=O)C4CC4)CC3)C(=O)N(CCC3=CCCCC3)C1=C[C@H](C(C)C)O[C@@H]2C1CC1 | 0.49% (inactive) |
| COc1ccc(OC)c(NC(=O)c2cccc(S(=O)(=O)N3CCN(C(C)=O)CC3)c2)c1 | -1.12% (inactive) |
| COC(=O)[C@@]12CCCCC3=C1N(CCC3)C(=O)[C@H]2CC(=O)NCc1cccc2ccccc12 | -2.69% (inactive) |
| C=CCN1C(=O)[C@@H](CC(=O)N2CCN(C(=O)c3ccco3)CC2)[C@]2(C(=O)OC)CCCCC=C12 | -3.14% (inactive) |
| Cc1c(N=Nc2ccc(N(C)C)cc2)c(=O)n(-c2ccccc2)n1C | 7.84% (active) |
| CC(=O)c1cccc(-c2cnc3c(NC=O)cc(-c4ccc(N5CCN(C)CC5)cc4)cn23)c1 | 16.7% (active) |
| COc1ccc(C(=O)N2CCN(c3ncccn3)CC2)cc1S(=O)(=O)N1CCOCC1 | -2.62% (inactive) |
| O=S(=O)(c1ccccc1)N1CCC(c2nc3ccccc3o2)CC1 | -4.23% (inactive) |
| O=C(Nc1ccc2nc3n(c(=O)c2c1)CCCC3)c1ccc(Cl)nc1 | -1.5% (inactive) |
| CCC(C(=O)NC(C)(C)C)n1c(-c2ccccc2)nc2ccccc21 (stereo not drawn) | -0.72% (inactive) |
| Cc1ccccc1OCCC(=O)Nc1c(C)n(C)n(-c2ccccc2)c1=O | -3.07% (inactive) |
| O=C(c1cccc(C(F)(F)F)c1)N1CC[C@H]2[C@H](CCCN2Cc2cc(F)cc(F)c2)C1 | -1.61% (inactive) |
